Test results from the supplement of paper PMC6992640.
± gives the standard deviation of the averaged measurements.

Columns and labels:
Experiment in all cases: cell viability (% of vehicle); higher = less cytotoxic
Conditions in all cases: 10 µM; 72 h
HCI01 = system: HCI01 (cells of a triple-negative basal-like breast cancer xenograft)
HCI03 = system: HCI03 (cells of an ER-positive luminal breast cancer xenograft)
HCI09 = system: HCI09 (cells of a triple-negative luminal androgen receptor type breast cancer xenograft)
HCI11 = system: HCI11 (cells of an ER-positive luminal breast cancer xenograft)
HCI13 = system: HCI13 (cells of an ER-positive luminal breast cancer xenograft)
HCI16 = system: HCI16 (cells of a triple-negative basal-like breast cancer xenograft)
UCD52 = system: UCD52 (cells of a triple-negative basal-like breast cancer xenograft)
WHIM2 = system: WHIM2 (cells of a triple-negative basal-like breast cancer xenograft)
WHIM30 = system: WHIM30 (cells of a triple-negative basal-like breast cancer xenograft)
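Also: PDX cells carrying CMV promoter-driven luciferase, viability read as total photon flux per second by IVIS imaging following D-luciferin, vehicle control 0.1% DMSO.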

Row | Compound | cell viability (HCI01) | cell viability (HCI03) | cell viability (HCI09) | cell viability (HCI11) | cell viability (HCI13) | cell viability (HCI16) | cell viability (UCD52) | cell viability (WHIM2) | cell viability (WHIM30)
1 | O=C(NCCN1CCOCC1)c1ccc(Cl)cc1 | 129.4 ± 0.71 | 171 | 114 ± 22 | 113 | 102 ± 2.1 | 110 | 109 ± 8.9 | 111 ± 16 | 138 ± 4
2 | CCN(CC)CC#CCOC(=O)C(O)(c1ccccc1)C1CCCCC1 (stereo unspecified) [Oxybutynin] | 141 ± 10 | 130 | 132 ± 73 | 118 | 117 ± 17 | 134 | 82.9 ± 5.8 | 97.1 ± 30 | 148 ± 6.4
3 | Cc1nc2n(c(=O)c1CCN1CCC(c3noc4cc(F)ccc34)CC1)CCCC2O (stereo unspecified) [Paliperidone] | 106 ± 11 | 172 | 94.6 ± 17 | 86.3 | 117 ± 4 | 113 | 113 ± 7.6 | 135 ± 24 | 127 ± 4.2
4 | CC12CCC3c4ccc(OC(=O)c5ccccc5)cc4CCC3C1CCC2O (stereo unspecified) [Estradiol Benzoate] | 123.5 ± 0.41 | 131 | 79.7 ± 1.4 | 84.7 | 191 ± 13 | 126 | 83.6 ± 14 | 132 ± 29 | 138 ± 13
5 | O=C(O)CCc1nc(-c2ccccc2)c(-c2ccccc2)o1 [Oxaprozin] | 121 ± 25 | 102 | 89.1 ± 2.8 | 106 | 108 ± 1.6 | 122 | 99.29 ± 0.38 | 101 ± 11 | 151 ± 17
6 | CCCCC(=O)OC1CCC2C3CCc4cc(O)ccc4C3CCC12C (stereo unspecified) [Estradiol valerate] | 157 ± 47 | 122 | 98.1 ± 4.8 | 91.3 | 182 ± 36 | 137 | 90.6 ± 7.6 | 88.9 ± 8.9 | 134 ± 9.2
7 | Cc1nccn1CC1CCc2c(c3ccccc3n2C)C1=O.Cl.O.O (stereo unspecified) [Ondansetron hydrochloride dihydrate] | 101 ± 12 | 82.1 | 117 ± 49 | 107 | 143 ± 6 | 106 | 83.84 ± 0.49 | 88.3 ± 12 | 68.2 ± 14
8 | O=C1CCCC(=O)C1C(=O)c1ccc(C(F)(F)F)cc1[N+](=O)[O-] [Nitisinone] | 105 ± 31 | 110 | 93.2 ± 5.5 | 87.8 | 109 ± 25 | 137 | 103 ± 10 | 79.6 ± 4.9 | 149 ± 19
9 | CC(Nc1ncnc2nc[nH]c12)c1cc2cccc(Cl)c2c(=O)n1-c1ccccc1 (stereo unspecified) | 91.5 ± 1.5 | 53.1 | 71.9 ± 26 | 66.4 | 45.8 ± 4.9 | 81.8 | 67.3 ± 1.7 | 51.1 ± 15 | 95.3 ± 2.1
10 | Cc1cc(C)nc(NS(=O)(=O)c2ccc(N)cc2)n1 [Sulfamethazine] | 86 ± 14 | 88.9 | 101 ± 3.9 | 89.6 | 112 ± 6.1 | 114 | 91.9 ± 5.5 | 95.7 ± 21 | 132 ± 1.9
11 | NCCCCCC(=O)O [(6-)ε-Aminocaproic acid] | 67.8 ± 37 | 136 | 90 ± 16 | 79.6 | 104 ± 5 | 101 | 77.2 ± 5.2 | 101 ± 24 | 155 ± 23
12 | CS(=O)(=O)c1ccc(C2=C(c3ccccc3)C(=O)OC2)cc1 [Rofecoxib] | 127 ± 8.3 | 119 | 84.3 ± 18 | 99.7 | 141 ± 20 | 96.7 | 78.7 ± 10 | 99 ± 6.9 | 84.6 ± 5.8
13 | COc1cc(NC(C)CCCN)c2ncccc2c1.O=P(O)(O)O.O=P(O)(O)O (stereo unspecified) [Primaquine Diphosphate] | 56.3 ± 9.8 | 95.2 | 29.3 ± 9.9 | 49 | 68.2 ± 11 | 116 | 75.7 ± 10 | 70.5 ± 11 | 112 ± 1.8
14 | COCCCN1CCC(NC(=O)c2cc(Cl)c(N)c3c2OCC3)CC1 [Prucalopride] | 86.2 ± 8.4 | 134 | 99.9 ± 20 | 94.2 | 120 ± 13 | 122 | 89.3 ± 11 | 91.4 ± 9.2 | 123 ± 2.2
15 | CCOC(=O)C(CCc1ccccc1)NC(C)C(=O)N1CCCC1C(=O)O.O=C(O)C=CC(=O)O (stereo unspecified) [Enalapril Maleate] | 128 ± 31 | 126 | 101 ± 2.9 | 72.3 | 102 ± 8.6 | 120 | 120 ± 4.4 | 116 ± 15 | 104 ± 3
16 | CC(C)n1c(C=CC(O)CC(O)CC(=O)O)c(-c2ccc(F)cc2)c2ccccc21 (stereo unspecified) [Fluvastatin] | 91.2 ± 13 | 130 | 65.7 ± 18 | 162 | 192 ± 10 | 109 | 59.3 ± 12 | 48.9 ± 2.5 | 139 ± 14
17 | CCCCCCOC(=O)N=C(N)c1ccc(NCc2nc3cc(C(=O)N(CCC(=O)OCC)c4ccccn4)ccc3n2C)cc1.CS(=O)(=O)O [Dabigatran etexilate mesylate] | 98.8 ± 8.5 | 126 | 81.5 ± 8.2 | 99.4 | 106 ± 23 | 94.6 | 98.4 ± 9 | 63.2 ± 3.8 | 104 ± 5.8

Row | Compound | cell viability (HCI01) | cell viability (HCI03) | cell viability (HCI09) | cell viability (HCI11) | cell viability (HCI13) | cell viability (HCI16) | cell viability (UCD52) | cell viability (WHIM2) | cell viability (WHIM30)
18 | CCOC(=O)c1ccc(C#Cc2ccc3c(c2)C(C)(C)CCS3)nc1 [Tazarotene] | 141 ± 48 | 108 | 127 ± 22 | 113 | 184 ± 8.9 | 97.9 | 104 ± 16 | 123 ± 1.6 | 188 ± 10
19 | COc1cc(C2Oc3cc(C4Oc5cc(O)cc(O)c5C(=O)C4O)ccc3OC2CO)ccc1O (stereo unspecified) [Silymarin] | 111 ± 32 | 129 | 102 ± 19 | 89.4 | 127 ± 3.3 | 116 | 107.79 ± 0.095 | 93.6 ± 18 | 91.7 ± 2
20 | CCC1OC(=O)C(C)C(OC2CC(C)(OC)C(O)C(C)O2)C(C)C(OC2OC(C)CC(N(C)C)C2O)C(C)(O)CC(C)C(=O)C(C)C(O)C1(C)O (stereo unspecified) [Erythromycin] | 106 ± 13 | 101 | 96.7 ± 12 | 92.7 | 77.2 ± 9.7 | 113 | 95 ± 17 | 118 ± 36 | 167.6 ± 0.38
21 | CC(O)C1C(=O)N2C(C(=O)O)=C(SC3CNC(CNS(N)(=O)=O)C3)C(C)C12.O (stereo unspecified) [Doripenem Hydrate] | 103 ± 1.4 | 91.1 | 95.9 ± 7 | 84.3 | 84.8 ± 5.9 | 95.3 | 89.1 ± 5.5 | 93.6 ± 7.5 | 109 ± 5.1
22 | CC(C)(C)NC(=O)NC(C(=O)N1CC2C(C1C(=O)NC(CC1CCC1)C(=O)C(N)=O)C2(C)C)C(C)(C)C (stereo unspecified) [Boceprevir] | 100 ± 19 | 83.8 | 87.2 ± 6.2 | 101 | 72.5 ± 1.2 | 65.1 | 80.1 ± 16 | 80.7 ± 15 | 85.1 ± 8.9
23 | Nc1ccn(C2CSC(CO)O2)c(=O)n1 (stereo unspecified) [Lamivudine] | 106 ± 17 | 130 | 94.9 ± 7.3 | 107 | 124 ± 7.9 | 95.2 | 87.7 ± 6.8 | 94.3 ± 11 | 84.4 ± 12
24 | CC(C(=O)O)c1cccc(Oc2ccccc2)c1 (stereo unspecified) [Fenoprofen calcium hydrate] | 98.6 ± 19 | 104 | 94.2 ± 14 | 89 | 101 ± 6.6 | 120 | 85 ± 3.6 | 105 ± 1.2 | 139 ± 25
25 | CCNC1CN(CCCOC)S(=O)(=O)c2sc(S(N)(=O)=O)cc21 (stereo unspecified) [Brinzolamide] | 108 ± 12 | 142 | 97.6 ± 15 | 139 | 132 ± 16 | 100 | 88.17 ± 0.49 | 104 ± 12 | 96.6 ± 7.1
26 | Cc1ccccc1C(OCCN(C)C)c1ccccc1.O=C(O)CC(O)(CC(=O)O)C(=O)O (stereo unspecified) [Orphenadrine Citrate] | 145 ± 33 | 130 | 104 ± 1.3 | 90.9 | 108 ± 15 | 138 | 68.3 ± 6.3 | 83.3 ± 17 | 100 ± 7.5
27 | CC(C)(C)NC(=O)C1CCC2C3CCC4NC(=O)C=CC4(C)C3CCC12C (stereo unspecified) [Finasteride] | 136 ± 20 | 115 | 103 ± 8.5 | 125 | 96.2 ± 4.9 | 99.8 | 81.1 ± 1.1 | 94 ± 1.5 | 156 ± 18
28 | CCN1CCN(C(=O)NC(C(=O)NC2C(=O)N3C2SC(C)(C)C3C(=O)[O-])c2ccccc2)C(=O)C1=O.[Na+] (stereo unspecified) [Piperacillin Sodium] | 109 ± 7.5 | 91.8 | 76.1 ± 26 | 92.6 | 88.4 ± 1.3 | 111 | 108 ± 17 | 105 ± 18 | 152 ± 15
29 | O=C(O)Cc1cc(I)c(Oc2ccc(O)c(I)c2)c(I)c1 [Tiratricol] | 112 ± 48 | 99 | 82.8 ± 6.7 | 87.2 | 42.5 ± 4.2 | 97.2 | 75.6 ± 7.3 | 103 ± 20 | 115 ± 6.8
30 | O=C(O)Cc1ccccc1Nc1c(Cl)cccc1Cl [Diclofenac] | 92.9 ± 26 | 123 | 84.8 ± 15 | 96.8 | 114 ± 31 | 127 | 90.6 ± 16 | 87.4 ± 0.94 | 92.1 ± 4.7
31 | CC(O)C1C(=O)N2C(C(=O)O)=C(SC3CNC(C(=O)N(C)C)C3)C(C)C12.O.O.O (stereo unspecified) [Meropenem trihydrate] | 104 ± 8.7 | 81.8 | 127 ± 32 | 92.4 | 95 ± 0.96 | 96.2 | 89.6 ± 5.1 | 99.4 ± 7.5 | 78.309 ± 0.071
32 | Nc1nc(F)nc2c1ncn2C1OC(COP(=O)(O)O)C(O)C1O (stereo unspecified) [Fludarabine Phosphate (Fludara)] | 101 ± 16 | 134 | 98.1 ± 17 | 124 | 98.8 ± 10 | 106 | 98.2 ± 4.5 | 127 ± 32 | 115 ± 13
33 | NCC1OC(OC2C(CO)OC(OC3C(O)C(N)CC(N)C3OC3OC(CN)C(O)C(O)C3N)C2O)C(N)C(O)C1O.O=S(=O)(O)O (stereo unspecified) [Neomycin sulfate] | 90.1 ± 22 | 135 | 91.8 ± 9.7 | 95.9 | 79.9 ± 2.5 | 111 | 92.9 ± 8.6 | 102 ± 7.7 | 95.9 ± 4.7
34 | C[N+]1(C)[C@@H]2C[C@@H](OC(=O)C(O)(c3cccs3)c3cccs3)C[C@H]1[C@@H]1O[C@@H]12.[Br-] [Tiotropium Bromide] | 124 ± 17 | 116 | 106 ± 18 | 102 | 116 ± 12 | 103 | 88.9 ± 4.2 | 94.7 ± 18 | 125 ± 12
